Data published in PubChem BioAssay AID493231 (Broad Institute, 2011).
Measured potencies and affinities stand elsewhere. Activity calls are given as the source filed them. No rule for the calls is given here.

What follows are compounds tested against Acyl-homoserine lactone acylase PvdQ (Pseudomonas aeruginosa (strain ATCC 15692 / DSM 22644 / CIP 104116 / JCM 14847 / LMG 12228 / 1C / PRS 101 / PAO1)) (UniProt Q9I194) (assay: P. aeruginosa PvdQ acylase inhibitors, dose response, biochemical, fluorescence, plate reader and imaging, cherry-picks (AID 493231;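 also: more negative values mean stronger inhibition of the acylase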)). Details: purified PvdQ acylase, fluorogenic substrate; series mostly up to 10 µM.
Sequence of Acyl-homoserine lactone acylase PvdQ (Pseudomonas aeruginosa (strain ATCC 15692 / DSM 22644 / CIP 104116 / JCM 14847 / LMG 12228 / 1C / PRS 101 / PAO1)) (Q9I194 whole entry, looked up): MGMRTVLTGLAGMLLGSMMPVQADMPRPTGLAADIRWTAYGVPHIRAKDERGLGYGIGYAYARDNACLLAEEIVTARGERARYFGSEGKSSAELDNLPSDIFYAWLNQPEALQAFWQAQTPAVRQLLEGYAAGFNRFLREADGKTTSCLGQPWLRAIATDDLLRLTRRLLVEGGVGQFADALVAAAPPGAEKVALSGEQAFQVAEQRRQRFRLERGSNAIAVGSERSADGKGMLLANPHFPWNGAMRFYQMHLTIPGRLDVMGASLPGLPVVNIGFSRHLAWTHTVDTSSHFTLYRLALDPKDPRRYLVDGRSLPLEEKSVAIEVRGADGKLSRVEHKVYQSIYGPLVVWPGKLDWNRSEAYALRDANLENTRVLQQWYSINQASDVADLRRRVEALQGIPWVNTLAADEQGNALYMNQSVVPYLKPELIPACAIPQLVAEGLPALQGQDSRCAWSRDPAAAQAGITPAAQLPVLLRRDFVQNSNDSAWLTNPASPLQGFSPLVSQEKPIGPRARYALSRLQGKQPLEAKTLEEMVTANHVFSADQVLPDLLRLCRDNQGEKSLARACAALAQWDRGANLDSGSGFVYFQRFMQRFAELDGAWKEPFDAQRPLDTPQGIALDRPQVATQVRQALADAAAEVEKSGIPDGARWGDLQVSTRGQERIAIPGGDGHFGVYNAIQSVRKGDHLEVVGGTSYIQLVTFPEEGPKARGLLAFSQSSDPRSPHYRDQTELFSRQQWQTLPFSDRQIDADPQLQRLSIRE

outcome, inactive:
COc1ccc(-c2cc3ccccc3cn2)cc1
COC(=O)C1CCN(C2CC(=O)N(c3cc(C)cc(C)c3)C2=O)CC1 (stereo unspecified)
COC(=O)c1ccc(-c2nc3ccccc3[nH]2)cc1
Cn1c(=O)c2[nH]c(-c3ccccc3)c(O)c2n(C)c1=O
CCn1c(SCC(=O)N/N=C/c2ccc(C)o2)nnc1-c1ccc(C(C)(C)C)cc1
CCOC(=O)C1CCCN(C(=O)c2cc(S(=O)(=O)N(C)C)ccc2N2CCCC2)C1 (stereo unspecified)
N#C/C(=C\c1ccco1)c1nc2ccccc2s1
O=C(CCCN1C(=O)/C(=C/c2ccccc2)SC1=S)Nc1ccccc1O
O=C(CCc1ccccc1)Nc1ccc2c(c1)OCO2
O=C(NCCCn1ccnc1)c1nn2c(C(F)(F)F)cc(-c3ccccc3)nc2c1Cl
CC(=O)c1c(C)[nH]c(C(=O)COC(=O)c2cccs2)c1C
CN(C)CCCN(Cc1cc2cc3c(cc2[nH]c1=O)OCO3)C(=S)Nc1cccc(Cl)c1
CCOc1ccc(NC(=O)NCc2cccn2C)cc1
O=C1CCCN=C(Nc2ccc(F)c(Cl)c2)S1
COC(=O)C(C(=O)OC)c1ncccc1[N+](=O)[O-]
COc1cccc(Nc2nc(Nc3ccc(Cl)c(C(=O)O)c3)nc(C)c2[N+](=O)[O-])c1
O=C(N/N=C/c1cccnc1)C1CC1(c1ccccc1)c1ccccc1 (stereo unspecified)
CN1C=CC=C/C1=C1\SC(=S)N(Cc2ccccc2)C1=O
CCOC(=S)SCC(=O)Nc1nccs1
CN1CCN(C(=O)c2cccn(Cc3ccc(C(F)(F)F)cc3)c2=O)CC1
COC(=O)c1sccc1N/N=C/c1ccc(OC)c(OC)c1OC
N#Cc1cc([N+](=O)[O-])ccc1Oc1cccc(/C=N/NC(=O)c2ccc(Cl)cc2)c1
Cc1cccc(Nc2nnc(SCC(=O)c3c(N)n(C4CC4)c(=O)[nH]c3=O)s2)c1
Cc1cccc2c(=O)cc(C)n(Cc3ccccc3)c12
O=C(CSc1n[nH]c(=O)n1Cc1ccco1)c1ccc2c(c1)OCCO2
CS(=O)(=O)c1ccc(Cl)c(NC(=O)COC(=O)c2ccc(F)cc2Cl)c1
Cc1ccc(SCC(=O)Nc2ccc(F)cc2[N+](=O)[O-])cc1C
Cc1cccc(NCc2ccccc2O)n1
CN(C)CCN(C(=O)C1=COCCO1)c1nc2ccc(Cl)cc2s1
COC(=O)CNC(c1ccccc1)c1cc(C)ccc1NS(=O)(=O)c1ccc(C)cc1 (stereo unspecified)
NC(=O)COC(=O)c1ccc(-c2ccccc2)cc1
COCC(=O)N1CCC(Oc2ccc(C(=O)NCCc3ccncc3)cc2)CC1
O=C(NCCc1ccc2c(c1)OCCO2)c1ccccc1F
CS(=O)(=O)c1ccc2sc(NC(=O)c3cc4ccccc4o3)nc2c1
CC(=O)c1ccc2c3c(cc(C)c2c1)CCCC3
COc1ccccc1OCCC(=O)OCC(=O)c1c(N)n(C)c(=O)n(C)c1=O
